Results on 14 compounds are retold here after PubChem BioAssay.

The source made the active and inactive calls.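 How the source made its calls, unless noted: active means NADPH fluorescence slope more negative than the mean of all samples by about 3 SD, 99.7% confidence; inactive means the rest.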

The nature of test [1]: inhibitors of TNFa-induced NFkB p65 translocation, primary screen, imaging, HUVEC, MLSMR starter and 10KST1 sets (AID 438;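 active means inhibition above 20% together with a positive visual image hit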;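 further: compound added about 3h40 before a 20 min TNFalpha stimulation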;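 on inhibition: signal is the nuclear over cytoplasmic p65 intensity ratio per well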). To be noted: HUVEC TNFa-induced p65 nuclear translocation; cell count: measured here: nuclei count (cytotoxicity indicator), at 2.08 µM; inhibition: at 2 µM, stronger effect = higher value, 0% TNFa-plus-vehicle, 100% no-TNFa wells.
A short description of test [2]: reduction of polyQ htt aggregates in cells – imaging, exon1htt(103Q)mCFP cells, high-content imaging, primary screen (AID 483;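 active means visual image review flags a hit and inhibition of aggregation exceeds 20%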;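 further: compound exposure lasted 3 days before fixation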;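 on nuclei count: percent of the per-plate median nuclei count of sample wells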). To be noted: exon1htt(103Q)mCFP cell line, aggregate imaging, at 2 µM; inhibition of aggregation: stronger effect = higher value; nuclei count: measured here: cell count, toxicity.
A short description of test [3]: endothelial E-selectin expression blockers – imaging, HUVEC, immunofluorescence, MLSMR starter and 10KST1 sets, primary screen (AID 487;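 active means visually confirmed hit in the image check and inhibition above 20%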;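 on inhibition: signal is fraction of cell area covered by stained E-selectin grains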;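 on nuclei count: 100% = median nuclei count of all wells on the same plate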). Conditions: HUVEC TNFalpha-induced E-selectin immunofluorescence imaging, at 2 µM; inhibition: stronger effect = higher value; nuclei count: measured here: cell number, toxicity.
The target in test [4] is Voltage-gated potassium channel subunit beta-2 (Rattus norvegicus) (UniProt P62483). As to the kind of experiment: inhibitors of rat Kvbeta2 reductase activity – biochemical, NADPH fluorescence, primary screen (AID 622;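 active means fluorescence slope higher than the sample average by over 3 SD, cut at about -0.22 in these data, passing the limit was not always enough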;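 further: slope of raw intensity against log time taken from 70 to 1610 s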). Conditions: recombinant KvBeta, 4-cyanobenzaldehyde reduction, at 10 µM, stronger effect = higher value.
The target is the same in test [5]. The test is described as follows: enhancers of rat Kvbeta2 NADPH turnover – biochemical, NADPH fluorescence, primary screen (AID 623).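 Further: fluorescence intensity change per second fitted from 20 to 320 s.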 Conditions: Recombinant KvBeta, NADPH fluorescence decrease slope, 10 min; at 10 µM; stronger effect = lower value.
For test [6], the target named is Alpha-2C adrenergic receptor (Homo sapiens) (UniProt P18825). The test is described as follows: compounds altering alpha2C-coupled GIRK flux – cell-based, HEK293 alpha2C/GIRK1/2, thallium flux, primary screen (AID 624;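 active means fluorescence slope after compound addition differing from the mean of all screened samples at 99.7% confidence, in either direction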;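 further: slope of fluorescence ratio to pre-addition baseline per second over 15 to 24 s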). Conditions: thallium flux BTC fluorescence, at 10 µM, actives lie on both sides.
Test [7] is described as follows: blockers of RIG-like receptor reporter activation – cell-based, Sendai virus stimulus, luciferase, 10K MLSCN set, TLR/RLR signaling modifier project, primary screen (AID 602276;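 active means inhibition at or above 50% at 10 µM; inactive means inhibition below 50%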;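 further: firefly luciferase from ISG56 promoter only with Renilla not read in this screen; 0% = Sendai virus plus DMSO and 100% = medium plus DMSO without virus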). Conditions: HEK293 RL24 IRF3 luciferase reporter, at 10 µM, stronger effect = higher value. Background: Reporter assays use an easily measured gene product as a stand-in for the process of interest.

Test [8] in a line: TLR3 IRF3 reporter activation blockers – cell-based, poly I:C stimulus, luciferase, 10K MLSCN set, primary screen (AID 602277;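 active means inhibition of the reporter signal at or above 50%; inactive means inhibition below 50%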). Conditions: HEK293-TLR3 RL24 IRF3 luciferase reporter, at 10 µM, stronger effect = higher value.

Voltage-gated potassium channel subunit beta-2 (Rattus norvegicus), sequence (P62483 whole entry, looked up): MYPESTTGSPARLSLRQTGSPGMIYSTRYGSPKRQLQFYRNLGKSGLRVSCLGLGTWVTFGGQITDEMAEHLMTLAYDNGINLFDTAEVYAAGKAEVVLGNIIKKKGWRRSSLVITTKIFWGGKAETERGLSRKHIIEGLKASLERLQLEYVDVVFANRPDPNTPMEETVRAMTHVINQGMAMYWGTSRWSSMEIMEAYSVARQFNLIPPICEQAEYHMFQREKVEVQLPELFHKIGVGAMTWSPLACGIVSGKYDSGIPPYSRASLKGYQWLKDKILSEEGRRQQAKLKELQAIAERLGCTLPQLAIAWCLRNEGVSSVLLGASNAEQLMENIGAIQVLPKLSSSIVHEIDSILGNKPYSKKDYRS
Alpha-2C adrenergic receptor (Homo sapiens), sequence (P18825 whole entry, looked up): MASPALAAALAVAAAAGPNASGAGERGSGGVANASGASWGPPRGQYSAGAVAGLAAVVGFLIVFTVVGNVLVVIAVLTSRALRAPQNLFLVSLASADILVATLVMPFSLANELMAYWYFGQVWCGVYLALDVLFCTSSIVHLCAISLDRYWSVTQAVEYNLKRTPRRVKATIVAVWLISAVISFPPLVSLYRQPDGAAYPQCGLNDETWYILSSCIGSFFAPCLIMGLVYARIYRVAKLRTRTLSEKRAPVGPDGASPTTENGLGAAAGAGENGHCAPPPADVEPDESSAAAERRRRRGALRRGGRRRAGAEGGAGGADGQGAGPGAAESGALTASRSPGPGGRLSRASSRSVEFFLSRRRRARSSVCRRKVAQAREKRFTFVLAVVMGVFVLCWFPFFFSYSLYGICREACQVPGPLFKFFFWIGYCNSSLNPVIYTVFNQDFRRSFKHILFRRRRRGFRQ

`CCN1CCN(c2nc3c(c(=O)[nH]c(=O)n3C)n2CCSc2nc3ccccc3s2)CC1`: the cell count in test [1] worked out at 638. The inhibition (as a rule, the relative decrease from the control value, in per cent) in test [1] was -11.8% (inactive); in test [3], -45.2% (inactive); in test [7] it was 12.2% (inactive); in test [8] it was 23.6% (inactive). Further, the inhibition of aggregation in test [2] was -2.9% (inactive). Besides, the nuclei count in test [2] was 111%; in test [3] it was 113%. In test [4], the fluorescence slope is -0.431 (inactive). Further, the NADPH fluorescence slope in test [5] is -2.8e-05 (inactive). For the same compound, in test [6], the slope is 0.00469 (inactive).
As for `CCOC(=O)N1CCN(C(=O)c2cccn3c(=O)c4sccc4nc23)CC1`, the cell count in test [1] stood at 502. Also, the inhibition in test [1] was 1.1% (inactive); in test [3], -5.7% (inactive); in test [7], -8.79% (inactive); in test [8], -5.35% (inactive). Also, the inhibition of aggregation in test [2] was -5.5% (inactive). Moreover, the nuclei count in test [2] turned out to be 102%; in test [3] it was 114%. For the same compound, in test [4], the fluorescence slope was -0.0756 (inactive). The NADPH fluorescence slope in test [5] was 1.5e-05 (inactive). Moreover, in test [6], the slope is 0.00326 (inactive).
Take `CCCC(=O)N(c1ccc2oc(=O)sc2c1)S(=O)(=O)c1ccccc1`: the cell count in test [1] turned out to be 318. The inhibition was 3.5% (inactive) in test [1], -45.1% (inactive) in test [3], 14.8% (inactive) in test [7] and 17.5% (inactive) in test [8]. Also, in test [2], the inhibition of aggregation is -12.8% (inactive). The nuclei count came to 104% in test [2] and 80% in test [3]. In test [4], the fluorescence slope was -0.61 (inactive). For the same compound, the NADPH fluorescence slope in test [5] was -2.4e-05 (inactive). Moreover, the slope in test [6] was 0.00625 (inactive).
For the compound `COC(=O)CC1SCCNC1=O` (centres undefined), in test [1], the cell count was 308. Also, the inhibition in test [1] was 0.8% (inactive); in test [3], 38.9% (inactive); in test [7], 0.969% (inactive); in test [8], -5.15% (inactive). Further, in test [2], the inhibition of aggregation was -7.1% (inactive). For the same compound, the nuclei count in test [2] is 97.9%; in test [3] it was 98.8%. In addition, the fluorescence slope in test [4] was -0.552 (inactive). In addition, the NADPH fluorescence slope in test [5] was 2e-05 (inactive). Moreover, the slope in test [6] was 0.00463 (inactive).
`CC(C(N)=O)N1C(=O)C2C3C=CC(C3)C2C1=O` (centres undefined): the cell count in test [1] was determined as 217. Further, the inhibition is 1.8% (inactive) in test [1], -33.8% (inactive) in test [3], 10.1% (inactive) in test [7] and 11.3% (inactive) in test [8]. Besides, in test [2], the inhibition of aggregation was -14% (inactive). Further, the nuclei count was determined as 105% in test [2] and 121% in test [3]. In test [4], the fluorescence slope is -0.443 (inactive). The NADPH fluorescence slope in test [5] is -2.4e-05 (inactive). Moreover, in test [6], the slope is 0.00534 (inactive).
Take `CC(C)c1nnc(SCC(=O)NCc2ccco2)n1C`: the cell count in test [1] was determined as 248. Further, the inhibition in test [1] was 2.2% (inactive); in test [3], 21.4% (inactive); in test [7], 3.77% (inactive); in test [8], 97.8% (active). In addition, the inhibition of aggregation in test [2] is -12.1% (inactive). The results for the nuclei count in test [2] and in test [3] were 77% and 86.7%, respectively. For the same compound, the fluorescence slope in test [4] was -0.485 (inactive). Further, the NADPH fluorescence slope in test [5] was 1.5e-05 (inactive). Also, in test [6], the slope was 0.00695 (inactive).
Regarding `CCNc1ccc(C(=O)OCC)cc1NC(=O)c1cc(S(=O)(=O)N2CCOCC2)ccc1C`, the cell count in test [1] amounted to 772. Moreover, the inhibition in test [1] was 7.3% (inactive); in test [3], -81.9% (inactive); in test [7] it was -4.65% (inactive); in test [8] it was -25.5% (inactive). In test [2], the inhibition of aggregation was 31.2% (inactive). The nuclei count stood at 93.3% in test [2] and 114% in test [3]. Moreover, in test [4], the fluorescence slope is -0.551 (inactive). The NADPH fluorescence slope in test [5] is 4.9e-05 (inactive). In addition, the slope in test [6] is 0.00574 (inactive).
With `O=C1OC2(c3ccccc3)C3CCCC2C13`, the cell count in test [1] was 340. Further, the inhibition in test [1] is -1.1% (inactive); in test [3], 5.3% (inactive); in test [7] it was 16% (inactive); in test [8], 15.6% (inactive). In addition, in test [2], the inhibition of aggregation is 7.7% (inactive). In addition, the values for the nuclei count in test [2] and in test [3] were 94.1% and 107%, respectively. Further, the fluorescence slope in test [4] was -0.548 (inactive). Besides, the NADPH fluorescence slope in test [5] is -7.3e-05 (inactive). In addition, the slope in test [6] was 0.00538 (inactive).
With `O=C(Cn1cnc2c(nnn2-c2ccc(F)cc2)c1=O)N1CCCc2ccccc21`, in test [1], the cell count came out at 654. The inhibition in test [1] is 0.4% (inactive); in test [3], 1.5% (inactive); in test [7] it was 14% (inactive); in test [8], 12.1% (inactive). Further, the inhibition of aggregation in test [2] is -21.9% (inactive). The nuclei count in test [2] came to 130%; in test [3], 102%. The fluorescence slope in test [4] is -0.523 (inactive). Moreover, the NADPH fluorescence slope in test [5] was -1.6e-06 (inactive). Also, the slope in test [6] was 0.00588 (inactive).
`Cc1nnc(SCC(=O)Nc2cc(C(F)(F)F)ccc2N2CCOCC2)o1`: in test [1], the cell count turned out to be 271. Moreover, the inhibition in test [1] is 0.2% (inactive); in test [3], -2.6% (inactive); in test [7], 10.8% (inactive); in test [8], 32.5% (inactive). In addition, in test [2], the inhibition of aggregation was 16.1% (inactive). Further, the nuclei count came out at 99.1% in test [2] and 95.1% in test [3]. Besides, the fluorescence slope in test [4] is -0.379 (inactive). Moreover, the NADPH fluorescence slope in test [5] was -3.9e-07 (inactive). In test [6], the slope was 0.00303 (inactive).
As for `Cc1cc(NS(=O)(=O)c2ccc(NC(=O)COc3ccccc3C(C)C)cc2)no1`, the cell count in test [1] amounted to 579. The inhibition in test [1] is -12.7% (inactive); in test [3] it was -2.6% (inactive); in test [7], 14.6% (inactive); in test [8] it was 39.1% (inactive). In addition, the inhibition of aggregation in test [2] is 17.6% (inactive). The values for the nuclei count in test [2] and in test [3] were 72.3% and 116%, respectively. Moreover, the fluorescence slope in test [4] is -0.555 (inactive). Further, the NADPH fluorescence slope in test [5] was -3.3e-05 (inactive). Besides, in test [6], the slope is 0.00559 (inactive).
For the compound `CC(C)C(NC(=O)c1ccc(S(=O)(=O)N2CCOCC2)cc1)c1nc2ccccc2[nH]1` (centres undefined), in test [1], the cell count was 276. Moreover, the inhibition in test [1] is 15.9% (inactive); in test [3], 8.4% (inactive); in test [7], 13.3% (inactive); in test [8] it was 26% (inactive). The inhibition of aggregation in test [2] is -10.8% (inactive). For the same compound, the nuclei count in test [2] was determined as 114%; in test [3], 98.7%. The fluorescence slope in test [4] was -0.436 (inactive). In addition, in test [5], the NADPH fluorescence slope was -9.2e-05 (inactive). In addition, the slope in test [6] was 0.00591 (inactive).
For `O=C(CCCOc1ccccc1)N1CCN(c2ccccn2)CC1`, the cell count in test [1] came to 232. Moreover, the inhibition in test [1] was -4.8% (inactive); in test [3] it was -18.6% (inactive); in test [7], 2.47% (inactive); in test [8], -54.1% (inactive). Further, in test [2], the inhibition of aggregation was 15.3% (inactive). The nuclei count stood at 53.2% in test [2] and 78% in test [3]. In addition, the fluorescence slope in test [4] was -0.487 (inactive). For the same compound, the NADPH fluorescence slope in test [5] is -3.3e-07 (inactive). The slope in test [6] is 0.00525 (inactive).
For `CC(NC(=O)COc1ccc(Br)cc1)C(=O)O` (centres undefined), the cell count in test [1] is 434. Besides, the inhibition in test [1] was 6% (inactive); in test [3] it was -149% (inactive); in test [7], 10.1% (inactive); in test [8] it was 24.7% (inactive). In addition, in test [2], the inhibition of aggregation is 4.7% (inactive). For the same compound, the values for the nuclei count in test [2] and in test [3] were 100% and 136%, respectively. The fluorescence slope in test [4] was -0.439 (inactive). Further, in test [5], the NADPH fluorescence slope is -1.3e-05 (inactive). The slope in test [6] is 0.00364 (inactive).
